PubChem BioAssay (NCATS)
Unmarked numbers belong to inactive results. Results filed as inconclusive are left out. Calls of active or inactive are those of the source. Unless noted, the call rests on the fitted dose curve; in most records, active means well fitted curve in the direction sought with a large enough effect; inconclusive means small, poorly fitted or top-dose-only effect, or another doubt; inactive means no such curve, though single readings can be large; an effect the other way counts as inactive or inconclusive.

Each compound was assayed against T1, Tyrosine-protein phosphatase non-receptor type substrate 1 (Homo sapiens) + Leukocyte surface antigen CD47 (Homo sapiens) (UniProt P78324+Q08722) (assay: CD47-SIRPalpha protein protein interaction - HTRF assay qHTS validation (AID 1347058; active means well fitted curve in the direction sought with a large enough effect in the signal ratio, not every such curve was filed as active; the % refers to the signal ratio; further: 0% is about no effect)). Conditions: TR-FRET HTRF CD47-His / biotin-SIRPalpha binding, ratio 665/615; series mostly up to 38.3 µM; activity change, negative = inhibition: at the top concentration.
T1 sequence (P78324 whole entry, looked up, the tested form may be a part): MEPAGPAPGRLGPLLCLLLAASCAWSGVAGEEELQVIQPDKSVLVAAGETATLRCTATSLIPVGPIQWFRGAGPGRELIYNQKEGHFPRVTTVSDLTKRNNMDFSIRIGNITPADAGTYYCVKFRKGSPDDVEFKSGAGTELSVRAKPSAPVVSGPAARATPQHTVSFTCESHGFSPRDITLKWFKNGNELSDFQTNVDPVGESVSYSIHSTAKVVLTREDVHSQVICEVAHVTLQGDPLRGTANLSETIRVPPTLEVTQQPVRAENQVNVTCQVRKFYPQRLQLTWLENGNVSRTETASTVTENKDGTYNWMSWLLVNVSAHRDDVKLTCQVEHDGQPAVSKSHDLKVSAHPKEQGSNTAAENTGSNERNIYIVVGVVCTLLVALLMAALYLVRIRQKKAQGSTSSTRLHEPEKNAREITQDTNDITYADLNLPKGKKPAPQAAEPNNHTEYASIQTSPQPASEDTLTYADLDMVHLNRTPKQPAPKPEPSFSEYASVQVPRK
T1 sequence (Q08722 whole entry, looked up, the tested form may be a part): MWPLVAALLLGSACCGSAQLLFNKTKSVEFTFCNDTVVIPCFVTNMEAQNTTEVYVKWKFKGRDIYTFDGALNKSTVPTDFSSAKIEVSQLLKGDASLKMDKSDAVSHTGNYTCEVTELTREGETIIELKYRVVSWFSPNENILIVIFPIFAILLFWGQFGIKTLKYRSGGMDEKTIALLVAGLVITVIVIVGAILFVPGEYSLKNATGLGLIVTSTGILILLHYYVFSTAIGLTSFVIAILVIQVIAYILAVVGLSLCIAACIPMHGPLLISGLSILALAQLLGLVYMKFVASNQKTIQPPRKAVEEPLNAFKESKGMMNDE
Summary of the method: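 Soluble extracellular domains (6His-CD47, Avi-tag-biotinylated SIRPalpha) in PBS pH 7.4 with 0.05% IGEPAL CA-630. Compounds were preincubated 30 min at RT with CD47 and anti-His-Eu, then SIRPalpha and SAV-XL665 were added. TR-FRET 665/615 ratio.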
With COc1cc(CC(=O)O)ccc1O the “activity change, negative = inhibition” value was 0.512%.
N[C@@H](CCC(=O)N[C@H](CSN=O)C(=O)NCC(=O)O)C(=O)O was tested, and the “activity change, negative = inhibition” value was 1.79%.
COc1ccc2c(c1)CCC1C2CC[C@@]2(C)C1CC[C@@H]2NCCCCCCN1C(=O)C=CC1=O (stereo partly drawn) was tested, and the “activity change, negative = inhibition” value was 2.75%.
In the case of CCCCOC(=O)NS(=O)(=O)c1sc(CC(C)C)cc1-c1ccc(Cn2c(CC)nc3c(C)cc(C)nc32)cc1, the “activity change, negative = inhibition” value is reported as -4.88%.
For C=C1C(=O)O[C@@H]2[C@H]3O[C@]3(C)CCC=C(C)CC[C@@H]12, the “activity change, negative = inhibition” value was -0.301%.
For O=C(O)Cc1c[nH]c2ccc(O)cc12, the “activity change, negative = inhibition” value was 17.6%.
OC1(c2ccc(Cl)cc2)CCN(Cc2c[nH]c3ccccc23)CC1 was tested, and the “activity change, negative = inhibition” value was 0.994%.
With COc1ccc(NC(=O)c2ccc(-c3ccc(-c4noc(C)n4)cc3C)cc2)cc1N1CCN(C)CC1 the “activity change, negative = inhibition” value was -5.05%.

What follows are compounds tested against T1, Tyrosine-protein phosphatase non-receptor type substrate 1 (Homo sapiens) + Leukocyte surface antigen CD47 (Homo sapiens) (assay: CD47-SIRPalpha protein protein interaction - Alpha assay qHTS validation (AID 1347059;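 further: bead proximity luminescence from CD47 binding SIRPalpha after compound preincubation with SIRPalpha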; further: potency means the concentration at half of the fitted maximal effect; on activity change, negative = inhibition: on the % scale 0 is the no-effect control and ±100 the full control effect)). Conditions: AlphaScreen CD47-His/biotin-SIRPalpha binding, LOPAC; series mostly up to 38.3 µM; activity change, negative = inhibition: at the top concentration.
Summary of the method: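 AlphaScreen signal between CD47-His (12.5 nM) and biotin-SIRPalpha (25 nM) soluble extracellular domains, bead-captured via Ni-NTA and streptavidin. Compounds, in 7-point titrations, met SIRPalpha 30 min before CD47; PBS pH 7.4 with 0.05% IGEPAL.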
For CCCn1c(=O)c2[nH]c(-c3ccc(S(=O)(=O)O)cc3)nc2n(CCC)c1=O, the “activity change, negative = inhibition” value was 3.58%.
In the case of NC(=Nc1ccccc1)NC(=O)c1nc(Cl)c(N)nc1N, the “activity change, negative = inhibition” value is reported as -1.96%.
CC(C)(C)c1cc(/C=C(\C#N)C(N)=S)cc(C(C)(C)C)c1O was tested, and the “activity change, negative = inhibition” value was -26.8%.
CC#CCOC(=O)c1c(C)nc2sc3c(c2c1N)CCC(O)C3 (stereo not drawn) was tested, and the “activity change, negative = inhibition” value was -1.55%.
With COc1cc(CC(=O)O)ccc1O the “activity change, negative = inhibition” value was -0.709%.
Nc1ccc2c3c(cccc13)C(=O)NC2=O was tested, and the “activity change, negative = inhibition” value was -7.44%.
N=C(N)SCCc1cnc[nH]1 was tested, and the “activity change, negative = inhibition” value was 3.66%.
With C[C@H](O)C(=O)C1=Nc2c(nc(N)[nH]c2=O)NC1 the “activity change, negative = inhibition” value was -0.517%.
With CC[C@@H]1Cc2cc(O)ccc2C2=C1c1ccc(O)cc1C[C@H]2CC the “activity change, negative = inhibition” value was -29.3%.
In the case of N[C@@H](CCC(=O)N[C@H](CSN=O)C(=O)NCC(=O)O)C(=O)O, the “activity change, negative = inhibition” value is reported as 1.07%.
CN(C)S(=O)(=O)c1ccc2c(c1)/C(=C/c1cc3c([nH]1)CCCC3)C(=O)N2 was tested, and the “activity change, negative = inhibition” value was -13.7%.
O=C(O)CCC(=O)N1CCCC1C(=O)O (stereo not drawn) was tested, and the “activity change, negative = inhibition” value was -6.53%.
For Cn1c(=O)c2[nH]c(-c3ccc(S(=O)(=O)O)cc3)nc2n(C)c1=O, the “activity change, negative = inhibition” value was -6.97%.
Cn1cc(C(F)(F)F)nc1-c1ccc(OCC(O)CNCCOc2ccc(O)c(C(N)=O)c2)cc1 (stereo not drawn) was tested, and the “activity change, negative = inhibition” value was -14.1%.
In the case of NS(=O)(=O)c1cccc2c1c([N+](=O)[O-])cc1nc(O)c(O)nc12, the “activity change, negative = inhibition” value is reported as 0.169%.
For CCCCCCCCCCCCCCCCCCOC[C@H](COP(=O)([O-])OCC[N+](C)(C)C)OC, the “activity change, negative = inhibition” value was 16.8%.
With CCCCOC(=O)NS(=O)(=O)c1sc(CC(C)C)cc1-c1ccc(Cn2c(CC)nc3c(C)cc(C)nc32)cc1 the “activity change, negative = inhibition” value was -12.7%.
In the case of C=C1C(=O)O[C@@H]2[C@H]3O[C@]3(C)CCC=C(C)CC[C@@H]12, the “activity change, negative = inhibition” value is reported as -4.13%.
O=C1NC(=O)c2cc(Nc3ccccc3)c(Nc3ccccc3)cc21 was tested, and the “activity change, negative = inhibition” value was -16.3%.
In the case of O=C(O)Cc1c[nH]c2ccc(O)cc12, the “activity change, negative = inhibition” value is reported as 1.66%.
O=S(=O)(c1cccc2c(Cl)cccc12)N1CCCNCC1 was tested, and the “activity change, negative = inhibition” value was 3.94%.
For c1ccc(CN2CCC3(CCCc4ccccc43)CC2)cc1, the “activity change, negative = inhibition” value was -0.985%.
In the case of CCOC(=O)C12CC1/C(=N/O)c1ccccc1O2 (stereo not drawn), the “activity change, negative = inhibition” value is reported as -0.11%.
With OC1(c2ccc(Cl)cc2)CCN(Cc2c[nH]c3ccccc23)CC1 the “activity change, negative = inhibition” value was -16.1%.
For O=C(N[C@@H](Cc1ccccc1)C(=O)CCl)OCc1ccccc1, the “activity change, negative = inhibition” value was 3.14%.
With CC(C)(C)c1ccc(/C=C/C(=O)Nc2ccc3c(c2)OCCO3)cc1 the “activity change, negative = inhibition” value was -22.6%.
For Nc1nc2c(cnn2CCc2ccccc2)c2nc(-c3ccco3)nn12, the “activity change, negative = inhibition” value was -7.84%.
CC[n+]1c(/C=C/C=C2/N(C)c3ccccc3C2(C)C)sc2ccccc21 was tested, and the Potency was 7.36 µM (active).
In the case of NC/C=C\C(=O)O, the “activity change, negative = inhibition” value is reported as 1.29%.
With Cc1ccc2c(c1)C(N1CCN(C)CC1)=Nc1cccnc1N2 the “activity change, negative = inhibition” value was 0.481%.

Each compound was assayed against Parathyroid hormone/parathyroid hormone-related peptide receptor (Homo sapiens) (UniProt Q03431) (assay: qHTS for PTHR1 Agonists: Optimization Screen against the NCGC LOPAC library (AID 1347079;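 further: GloSensor cAMP luminescence in HEK-293 GP2 cells expressing human PTHR1 with IBMX; 0% is about no effect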)). Conditions: HEK293 GP2 PTHR1 GloSensor cAMP luminescence, 1 h; series mostly up to 57.1 µM; activation: at the top concentration.
Sequence of Parathyroid hormone/parathyroid hormone-related peptide receptor (Homo sapiens) (Q03431 whole entry, looked up): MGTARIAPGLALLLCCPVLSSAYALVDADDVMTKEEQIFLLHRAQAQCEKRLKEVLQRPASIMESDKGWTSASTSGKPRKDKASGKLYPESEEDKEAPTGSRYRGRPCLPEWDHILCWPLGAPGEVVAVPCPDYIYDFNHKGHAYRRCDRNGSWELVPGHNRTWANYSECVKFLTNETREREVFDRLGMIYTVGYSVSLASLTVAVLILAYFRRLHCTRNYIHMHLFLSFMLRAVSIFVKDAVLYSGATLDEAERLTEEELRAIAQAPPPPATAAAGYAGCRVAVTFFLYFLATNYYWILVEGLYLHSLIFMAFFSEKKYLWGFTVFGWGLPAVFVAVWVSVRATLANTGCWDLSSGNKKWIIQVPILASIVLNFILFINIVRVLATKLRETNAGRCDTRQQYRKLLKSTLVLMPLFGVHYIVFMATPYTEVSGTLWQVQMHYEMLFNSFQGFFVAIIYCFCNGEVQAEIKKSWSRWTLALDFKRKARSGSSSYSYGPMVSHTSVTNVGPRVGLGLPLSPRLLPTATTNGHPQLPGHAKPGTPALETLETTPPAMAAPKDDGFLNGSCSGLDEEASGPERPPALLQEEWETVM
Summary of the method: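 HEK-293 GP2 cells, PTHR1 + GloSensor cAMP; 3000 cells/well, o/n. Luciferin + IBMX 0.5mM each (stock), 1 hr 37C. Cpd titration, 1 hr 37C. Lum after 15 min RT. Ctrl M-PTH(1-15) top 10uM.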
For NC(=Nc1ccccc1)NC(=O)c1nc(Cl)c(N)nc1N, the “activation” value was 6.45%.
With CC(C)(C)c1cc(/C=C(\C#N)C(N)=S)cc(C(C)(C)C)c1O the “activation” value was -16%.
In the case of CC#CCOC(=O)c1c(C)nc2sc3c(c2c1N)CCC(O)C3 (stereo not drawn), the “activation” value is reported as 16%.
COc1cc(CC(=O)O)ccc1O was tested, and the “activation” value was -1.57%.
For Nc1ccc2c3c(cccc13)C(=O)NC2=O, the “activation” value was -47.3%.
For N=C(N)SCCc1cnc[nH]1, the “activation” value was 14%.
O=c1cc(-c2ccccc2)[nH]c2nc(Cl)ccc12 was tested, and the “activation” value was -36.5%.
C[C@H](O)C(=O)C1=Nc2c(nc(N)[nH]c2=O)NC1 was tested, and the “activation” value was 3.05%.
For N[C@@H](CCC(=O)N[C@H](CSN=O)C(=O)NCC(=O)O)C(=O)O, the “activation” value was -10.8%.
In the case of CN(C)S(=O)(=O)c1ccc2c(c1)/C(=C/c1cc3c([nH]1)CCCC3)C(=O)N2, the “activation” value is reported as 25.2%.
For O=C(O)CCC(=O)N1CCCC1C(=O)O (stereo not drawn), the “activation” value was -7.89%.
With Cn1c(=O)c2[nH]c(-c3ccc(S(=O)(=O)O)cc3)nc2n(C)c1=O the “activation” value was 19.8%.
For Cn1cc(C(F)(F)F)nc1-c1ccc(OCC(O)CNCCOc2ccc(O)c(C(N)=O)c2)cc1 (stereo not drawn), the “activation” value was -33%.
With COc1ccc2c(c1)CCC1C2CC[C@@]2(C)C1CC[C@@H]2NCCCCCCN1C(=O)C=CC1=O (stereo partly drawn) the “activation” value was -52.6%.
With Nc1ccc(-c2nc3ccc(-c4nc5ccc(N)cc5[nH]4)cc3[nH]2)cc1 the “activation” value was -1.44%.
In the case of NS(=O)(=O)c1cccc2c1c([N+](=O)[O-])cc1nc(O)c(O)nc12, the “activation” value is reported as 5.15%.
In the case of CCCCCCCCCCCCCCCCCCOC[C@H](COP(=O)([O-])OCC[N+](C)(C)C)OC, the “activation” value is reported as 16.5%.
In the case of C=C1C(=O)O[C@@H]2[C@H]3O[C@]3(C)CCC=C(C)CC[C@@H]12, the “activation” value is reported as -34.2%.
In the case of O=C1NC(=O)c2cc(Nc3ccccc3)c(Nc3ccccc3)cc21, the “activation” value is reported as 7.41%.
With O=C(O)Cc1c[nH]c2ccc(O)cc12 the “activation” value was -10.6%.
For O=S(=O)(c1cccc2c(Cl)cccc12)N1CCCNCC1, the “activation” value was 6.11%.
c1ccc(CN2CCC3(CCCc4ccccc43)CC2)cc1 was tested, and the “activation” value was 28%.
For CC(O)C(O)[C@H]1CNc2nc(N)[nH]c(=O)c2N1 (stereo partly drawn), the “activation” value was -1.05%.
In the case of CCOC(=O)C12CC1/C(=N/O)c1ccccc1O2 (stereo not drawn), the “activation” value is reported as 17.8%.
In the case of OC1(c2ccc(Cl)cc2)CCN(Cc2c[nH]c3ccccc23)CC1, the “activation” value is reported as -11%.
In the case of CCC1(O)CC2CN(CCc3c([nH]c4ccccc34)[C@@](C(=O)OC)(c3cc4c(cc3OC)N(C)C3[C@]45CCN4CC=C[C@@](CC)([C@@H](OC(C)=O)[C@]3(O)C(=O)OC)[C@H]45)C2)C1 (stereo partly drawn), the “activation” value is reported as 17.6%.
For O=C(N[C@@H](Cc1ccccc1)C(=O)CCl)OCc1ccccc1, the “activation” value was -29%.
CC(C)(C)c1ccc(/C=C/C(=O)Nc2ccc3c(c2)OCCO3)cc1 was tested, and the “activation” value was 13.2%.
With Nc1nc2c(cnn2CCc2ccccc2)c2nc(-c3ccco3)nn12 the “activation” value was 13%.
For CC(=O)O[C@H]1CC2(C)[C@@H](C[C@@H](O)[C@H]3[C@@]4(C)CC[C@@H](O)[C@@H](C)[C@@H]4CC[C@@]32C)C1=C(CCC=C(C)C)C(=O)O (stereo partly drawn), the “activation” value was 7.76%.
For CC[n+]1c(/C=C/C=C2/N(C)c3ccccc3C2(C)C)sc2ccccc21, the “activation” value was -5.71%.
In the case of COc1ccccc1N1CCN(CCN(C(=O)c2ccc(F)cc2)c2ccccn2)CC1, the “activation” value is reported as 5.54%.
Cc1ccc2c(c1)C(N1CCN(C)CC1)=Nc1cccnc1N2 was tested, and the “activation” value was 26.5%.
With N#C/C(=C\c1ccc(O)c(O)c1)C(=O)NCCCNC(=O)/C(C#N)=C/c1ccc(O)c(O)c1 the “activation” value was 2.09%.
For COc1ccc(NC(=O)c2ccc(-c3ccc(-c4noc(C)n4)cc3C)cc2)cc1N1CCN(C)CC1, the “activation” value was 8.2%.
